# Results filed as inconclusive are left out. A call without a number means that no potency is given here. Values without a mark were called inactive. Activity calls are given as the source filed them. Calls come from the whole dose curve; as a rule, active = well fitted curve in the direction sought with a large enough effect; inconclusive = small, poorly fitted or top-dose-only effect, or another doubt; inactive = no such curve, though single readings can be large; an effect the other way counts as inactive or inconclusive. Where a SMILES comes first, the peptide text is derived from it.
# Experiments:
# [1] = P-glycoprotein substrates identified in KB-3-1 adenocarcinoma cell line, qHTS therapeutic library screen (AID 1346986); note: nearly all actives have a fitted effect of over 60% in size
# Procedure, shortened: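 KB-3-1 parental and colchicine-selected P-gp-overexpressing KB-8-5-11 cells (colchicine omitted during assay), 500 cells/well, dosed in dose-response for 72 h at 37 °C; CellTiter-Glo luminescence. Cytotoxic: curve class -1.1 to -2.4, max response >50%, AC50 < 10 uM.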
# [2] = P-glycoprotein substrates identified in KB-8-5-11 adenocarcinoma cell line, qHTS therapeutic library screen (AID 1346987); note: nearly all actives have a fitted effect of over 65% in size
# Procedure, shortened: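 Steps: plate 500 KB-8-5-11 cells/well in DMEM + 10% FCS (colchicine removed); pin compounds in dose-response; incubate 72 h, 37 degree C, 5% CO2; add CellTiter-Glo, 5 min; read luminescence.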
Molecule,Potency [1],Potency [2]
CO[C@H]1c2cc(C(C)C)c(O)c(O)c2[C@@]23CCCC(C)(C)C2[C@@H]1OC3=O (stereo partly drawn),inactive,inactive
CC1=CC(=O)C2C(C)(C)CCC[C@]2(C)[C@H]1CC[C@H](C)CC(=O)O (stereo partly drawn),inactive,inactive
C[C@@H]1C[C@H]2OC(=O)[C@@]3(C)CCC[C@](C)(C23)[C@@]1(O)CCC1=CC(=O)OC1O (stereo partly drawn),inactive,inactive
CC(=O)OC1C(C)C2C(OC3OC(CO)C(O)C(O)C3O)OC=C(C(=O)O)C2C1OC(=O)c1ccccc1 (stereo not drawn),inactive,inactive
H-DPPDPDRFYGMM-NH2,inactive,inactive
C=C[C@@](C)(CCC=C(C)C)O[C@@H]1O[C@H](CO[C@@H]2OC[C@H](O)[C@H](O)[C@H]2O)[C@@H](O)[C@H](O)[C@H]1O,inactive,inactive
C[C@H](/C=C/[C@@]1(O)[C@H](C)CC(=O)CC1(C)C)O[C@@H]1O[C@H](CO[C@@H]2OC[C@@H](O)[C@H](O)[C@H]2O)[C@@H](O)[C@H](O)[C@H]1O,inactive,inactive
Cc1oc(S(=O)(=O)N2CCCCC2)cc1NC(=O)Nc1ccccc1,inactive,inactive
CC(C)=CCC(O)[C@](C)(O)C1[C@H](O)C[C@@]2(C)C3CC=C4C(C[C@H](O)[C@@H](O[C@@H]5O[C@H](CO)[C@@H](O)[C@H](O)[C@H]5O)C4(C)C)[C@]3(C)C(=O)C[C@]12C (stereo partly drawn),inactive,inactive
Cc1cc(C(=O)N2Cc3cnn(C)c3Nc3ccccc32)ccc1CNC(=O)N1CCN(Cc2cc(O)cc(O)c2)CC1,inactive,inactive
CC1=C2C(=O)C=C(CO)C2[C@H]2OC(=O)[C@H](C)[C@@H]2[C@@H](OC(=O)Cc2ccc(O)cc2)C1 (stereo partly drawn),inactive,inactive
CCN1CCN(C(=O)N[C@@H](C(=O)N[C@@H]2C(=O)N3[C@@H]2SC(C)(C)[C@@H]3C(=O)O)c2ccccc2)C(=O)C1=O,inactive,inactive
O=C(O[C@H]1[C@H](Oc2ccc(O)cc2CO)O[C@H](CO)[C@@H](O)[C@@H]1O)c1ccccc1,inactive,inactive
O=C(O)C(Cc1ccccc1)NC(=O)C1CCCN1 (stereo not drawn) (H-Pro-Phe-OH; configuration not given here),inactive,inactive
CC(=O)O[C@@H]1CC2C(C)(C)C(=O)C=C[C@]2(C)C2CC[C@]3(C)C(=CC(=O)[C@@H]3c3ccoc3)[C@@]21C (stereo partly drawn),inactive,inactive
C[C@]1(C2CCCC2)Cc2cc(OCC(=O)O)c(Cl)c(Cl)c2C1=O,inactive,inactive
C/C=C/C=C/C(O)=C1/C(=O)[C@]2(C)C(=O)[C@@](C)(O)[C@H]1[C@H]([C@@]1(C)OC(=O)C(C)=C1O)[C@H]2C(=O)CC/C=C/C,inactive,inactive
CCOC(=O)CSc1nc2c(sc3ccccc32)c(=O)n1CCCN1CCCC1,inactive,inactive
CC1(C)CCCC2(C)c3c4c(c(=O)oc(=O)c3=CCC12)=CCC1C(C)(C)CCCC41C (stereo not drawn),inactive,inactive
COC(=O)C1=CO[C@@H](O[C@@H]2O[C@H](CO)[C@@H](O)[C@H](O)[C@H]2O)[C@@H]2[C@@H](C)[C@@H](OC(=O)/C=C/c3ccccc3)[C@@H](O)[C@H]12,inactive,inactive
COC(=O)C[C@@H]1C(C(=O)O)=CO[C@@H](O[C@@H]2O[C@H](CO)[C@@H](O)[C@H](O)[C@H]2O)/C1=C\COC(=O)/C=C/c1ccc(O)c(OC)c1,inactive,inactive
O=C(N[C@H](Cc1ccccc1)C(=O)O)c1sc2cc(F)ccc2c1Cl,inactive,inactive
CC/C=C/C(O)C(O)C1=C(C)C(=O)C2(O1)C(=O)NC(OC)(C(=O)c1ccccc1)C2O (stereo not drawn),inactive,inactive
COc1cc(CCCO)ccc1O[C@@H]1O[C@H](CO)[C@@H](O)[C@H](O)[C@H]1O,inactive,inactive

# From PubChem BioAssay (NCATS)
